High-throughput results (PubChem)
TDP1 cell noCPT – qHTS for Inhibitors of human tyrosyl-DNA phosphodiesterase 1 (TDP1): qHTS in cells in absence of CPT. DT40 Tdp1-/- hTDP1 cells, no CPT, ATP luminescence, 48 h. AID 686978, 2013. hit rate 15% among 420,000. Potency, µM (highest dose often 46.2 µM), for inactives: top-dose activity change, negative = growth inhibition, actives largely listed as inhibitors; note: potency is the fitted concentration of half-maximal effect; nearly all actives have a fitted effect of over 55% in size
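Growth kinetics read by CellTiter-Glo luminescence after ≥48 hr at 37 °C. Cells: DT40 Tdp1-/- stably carrying human TDP1, 400 per well, compound exposure in the absence of CPT (DMSO vehicle).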
LDHA inh – qHTS assay for inhibitors of human lactate dehydrogenase. activity change, % (values are at about 110 or 230 µM). purified LDHA, NADH/diaphorase-resazurin fluorescence; hits give low values. L-lactate dehydrogenase A chain (Homo sapiens), P00338. hit rate 0.15% among 480,000; in the data active = activity change below about -30%; inconclusive = mostly about -25% to -30%;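 note: plate controls were DMSO wells for no effect and wells without enzyme for full effect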
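Resorufin fluorescence (ex540/em590), read at 0 and 20 min after diaphorase/resazurin addition, reports the NADH left after a 5 min room-temperature reaction of 2 nM human LDH5 with 0.06 mM NADH and 0.2 mM pyruvate.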
IL1B secr inh – qHTS for Inhibitors of Inflammasome Signaling: IL-1-beta AlphaLISA Primary Screen. AID 743279, 2014. THP-1 LPS/ATP IL-1B secretion, AlphaLISA, 16 h; hits give low values. hit rate 4.7% among 360,000. activity change, % at 57.5 µM; in the data active = activity change below about -50%; inconclusive = mostly about -30% to -49%
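THP-1 cells pretreated 1 hr with compounds (up to 57.5 uM final), then stimulated with LPS (250 ng/mL final) plus ATP (1.25 mM final); secreted IL-1B measured by AlphaLISA after 16 hr, decreased signal indicating inhibition.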
RORgamma inh – qHTS for inhibitors of ROR gamma transcriptional activity. Drosophila S2 Gal4-RORgamma UAS-luciferase reporter, 20 h. Potency, µM (doses to about 53.6 µM), for the others: at the highest dose activity change, negative = inhibition, usual class: inhibitors. hit rate 5.4% among 310,000; note: potency is the fitted concentration of half-maximal effect; nearly all actives have a fitted effect of over 60% in size
Target sequence (P51450 whole entry, looked up, the tested form may be a part): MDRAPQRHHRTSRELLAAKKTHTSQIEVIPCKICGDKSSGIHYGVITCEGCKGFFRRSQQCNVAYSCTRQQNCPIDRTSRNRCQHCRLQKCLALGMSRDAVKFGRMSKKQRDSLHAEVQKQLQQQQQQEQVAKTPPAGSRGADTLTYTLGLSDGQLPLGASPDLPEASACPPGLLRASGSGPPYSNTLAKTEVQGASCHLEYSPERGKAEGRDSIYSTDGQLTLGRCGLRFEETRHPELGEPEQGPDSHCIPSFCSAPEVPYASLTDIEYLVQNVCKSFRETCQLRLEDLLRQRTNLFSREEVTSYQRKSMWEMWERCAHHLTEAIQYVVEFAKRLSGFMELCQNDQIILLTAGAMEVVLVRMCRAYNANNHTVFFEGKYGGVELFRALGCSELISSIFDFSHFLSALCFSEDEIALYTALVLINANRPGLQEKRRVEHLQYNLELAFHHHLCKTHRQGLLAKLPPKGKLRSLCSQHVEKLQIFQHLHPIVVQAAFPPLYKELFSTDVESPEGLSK
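Compounds are pin-transferred onto Drosophila Schneider cells expressing a copper-inducible Gal4–ROR gamma transactivation domain fusion. After 1 hr, copper sulfate is added to 700 uM final; luciferase is read 20 hr later.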
DT40 TDP1 CPT – qHTS for Inhibitors of human tyrosyl-DNA phosphodiesterase 1 (TDP1): qHTS in cells in presence of CPT. Potency, µM (doses to about 46.2 µM), for the others: at the highest dose activity change, negative = growth inhibition, hits mostly inhibitors. hit rate 12% among 420,000. chicken DT40 Tdp1-/-;hTDP1 cells + 20 nM CPT, ATP luminescence, 48 h; note: potency is the fitted concentration of half-maximal effect; nearly all actives have a fitted effect of over 55% in size
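Chicken DT40 Tdp1-/- cells complemented with human TDP1, 400 cells/well, exposed to compounds plus 20 nM camptothecin for at least 48 h at 37 C; viability read as ATP content by CellTiter-Glo luminescence.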
VP16 counter – VP16 counterscreen qHTS for inhibitors of ROR gamma transcriptional activity; AID 2546, 2010; hit rate 3.5% among 310,000; Drosophila S2 Gal4-VP16 UAS-luciferase, luminescence, 20 h; Potency, µM (series often up to 53.6 µM), for the others: at the top dose activity, negative = inhibition, most hits filed as inhibitors;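 note: Gal4-VP16 expression switched on by copper sulfate through the metallothionein promoter; potency is the fitted concentration of half-maximal effect; nearly all actives have a fitted effect of over 50% in size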
* = called active by the depositor; ? = inconclusive; . = not tested or not shown; ! = not confirmed by another sample. Sampled rows, rich in hits. Any-hit rate of the full collection: about 18%. Unless noted, calls come from the whole dose curve; as a rule, active = well fitted curve in the direction sought with a large enough effect; inconclusive = small, poorly fitted or top-dose-only effect, or another doubt; inactive = no such curve, though single readings can be large; an effect the other way counts as inactive or inconclusive. Unless noted, % is set by controls: 0 for no effect and ±100 for the full control effect.

SMILES	TDP1 cell noCPT	LDHA inh	IL1B secr inh	RORgamma inh	DT40 TDP1 CPT	VP16 counter
N#Cc1nc(-c2ccco2)oc1N1CCC(C(=O)NC2CCCCCCC2)CC1	.	7	.	.	.	.
Oc1c(Cl)cc(Cl)cc1C=Nc1ccccc1N1CCCC1	.	.	.	16µM*	.	?
COc1ccc(CN2CCC2(C)C(=O)Nc2cccc(NS(C)(=O)=O)c2)c2ccccc12 (stereo unspecified)	?	5	-4	.	?	.
Cc1cc(=O)oc2cc(OCc3cccc4ccccc34)ccc12	.	3	.	.	.	.
NC(=S)NN=Cc1nccc2ccccc12	2.1µM*	19	109	.	2.3µM*	.
CC(C)C[C@@H](CN1CCC[C@@H]1CN1C(=O)C(=O)NC[C@@H]1Cc1ccccc1)N1C[C@H](Cc2ccccc2)N(CC2CCCCCC2)C(=O)C1=O	?	0	-24	.	?	.
COc1ccccc1CNC(=O)C1(C)CCN1Cc1ccc(OC(F)(F)F)cc1 (stereo unspecified)	?	6	-10	.	16µM*	.
Cc1cc2oc(C(=O)Nc3cccc(Cl)c3)cc(=O)c2cc1C	.	1	.	.	.	.
N#CC1=C2SCC(O)(c3ccccc3)N2C(=O)CC1c1ccccc1F (stereo unspecified)	8.2µM*	10	?	4%	13µM*	17%
C=C1C(=O)C23C(O)C1CCC2C12CCCC(C)(COC(C)=O)C1C(O)C3(O)OC2 (stereo unspecified)	0.73µM*	-4	0	.	1µM*	.
COc1ccc(NC(=O)CN(C)C(=O)c2cccc(S(=O)(=O)N3CC4(C)CC3CC(C)(C)C4)c2)cc1 (stereo unspecified)	?	3	-72*	.	?	.
O=C(CCn1c(=O)c2cccn2c2ccccc21)Nc1ccc(F)cc1	12µM*!	-1	46	35%	?	3%
Cc1nc(NCC(=O)c2c[nH]c3ccccc23)sc1C	?	-7	.	.	6.3µM*	.
COc1ccccc1N1CCN(CC(=O)Nc2ccc(S(=O)(=O)N3CCCCCC3)cc2)CC1	?	-5	-7	.	?	.
N#Cc1cccc(-c2cncnc2NCCc2cnc[nH]2)c1	-25%	.	.	16%	-12%	-3%
Fc1ccc(COc2cccc(CNC3CC3)c2)cc1	.	-10	.	.	.	.
Cc1ccc(NC(=O)CCn2c(=O)c3cccn3c3ccccc32)c(C)c1	21µM*	-7	0	34%	?	-6%
O=C1c2ccccc2C2=Nc3ccccc3SC(c3cccc(F)c3)C12 (stereo unspecified)	16µM*	1	-7	37%	16µM*	-10%
O=C(CNC(=O)c1ccc(F)cc1)OCc1ncc(-c2ccccc2)o1	.	1	.	.	.	.
O=C(C1COc2ccccc2O1)N1CCN(Cc2ccc(Br)cc2F)CC1 (stereo unspecified)	?	-2	-63*	?	?	-22%
O=C(NC(=S)N1CCN(c2ccc([N+](=O)[O-])cc2)CC1)c1ccccc1	3.3µM*	-4	8	0.28µM*	?	0.56µM*
CCN(CCCNc1ncnc2nc[nH]c12)c1cccc(C)c1	?	4	40	?	18µM*	-8%
CCCC(=O)N1c2ccccc2-c2nnc(SC)nc2OC1C (stereo unspecified)	.	3	.	.	.	.
